We go through 19 compounds from PubChem BioAssay.

Assay [1] can be described thus: antimalarial activity against Dd2 strain (AID 2302;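 active means growth inhibition above 50% at the single 2 µM test dose, taken to imply half-maximal potency below 2 µM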;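 further: 0% = DMSO untreated growth and 100% = chloroquine plus artemisinin killed control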). As to conditions: P. falciparum Dd2 in RBCs, LDH growth readout, 72 h; at 2 µM; stronger effect = higher value.
Assay [2] in a line: HepG2 cytotoxicity, primary screen, cytotoxicity control for P. falciparum antimalarial project, cell-based, ATP luminescence (AID 2303;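 active means inhibition above 50%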;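 further: 0% = DMSO wells and 100% = digitonin-killed cells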). The conditions noted are these: HepG2 viability, 24-48 h, at 10 µM, stronger effect = higher value.
The target in assay [3] is L-lactate dehydrogenase (Plasmodium falciparum (isolate CDC / Honduras)) (UniProt Q27743). The experiment in a line: PfLDH activity inhibition – cell lysate, 3D7 strain, counter-screen for P. falciparum growth inhibition project (AID 2304).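 Further: 0% = vehicle and 100% = reference inhibitor.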 The conditions noted are these: P. falciparum 3D7 crude extract, LDH APAD/NBT absorbance; at 2 µM; stronger effect = higher value.
Sequence of L-lactate dehydrogenase (Plasmodium falciparum (isolate CDC / Honduras)) (Q27743 whole entry, looked up): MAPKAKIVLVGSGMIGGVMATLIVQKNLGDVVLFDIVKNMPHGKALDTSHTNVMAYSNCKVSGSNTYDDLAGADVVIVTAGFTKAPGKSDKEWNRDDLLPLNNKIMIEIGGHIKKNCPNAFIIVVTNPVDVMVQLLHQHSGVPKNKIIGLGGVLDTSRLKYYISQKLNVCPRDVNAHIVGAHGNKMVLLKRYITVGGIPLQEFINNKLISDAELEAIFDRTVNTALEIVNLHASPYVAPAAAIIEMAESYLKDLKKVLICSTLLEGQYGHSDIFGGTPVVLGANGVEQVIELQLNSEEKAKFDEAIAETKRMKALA
Assay [4] is described as follows: inhibition of 3D7 malaria parasite growth – strain 3D7 (AID 2306).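 Further: 0% = DMSO wells and 100% = chloroquine plus artemisinin control wells.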 As to conditions: P. falciparum 3D7 erythrocytic growth, LDH absorbance, 72 h; at 2 µM; stronger effect = higher value.
The target in assay [5] is Calcium-dependent protein kinase 1 (Plasmodium falciparum (isolate 3D7)) (UniProt P62344). The assay is described as follows: PfCDPK1 kinase inhibitors, biochemical, TCAMS library (AID 1159585; cut-off not given, nearly all actives have IC50 up to about 0.98 µM;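 further: inhibitors leave more ATP so luminescence rises with inhibition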). The conditions noted are these: recombinant PfCDPK1, Kinase-Glo ATP depletion luminescence.
Sequence of Calcium-dependent protein kinase 1 (Plasmodium falciparum (isolate 3D7)) (P62344 whole entry, looked up): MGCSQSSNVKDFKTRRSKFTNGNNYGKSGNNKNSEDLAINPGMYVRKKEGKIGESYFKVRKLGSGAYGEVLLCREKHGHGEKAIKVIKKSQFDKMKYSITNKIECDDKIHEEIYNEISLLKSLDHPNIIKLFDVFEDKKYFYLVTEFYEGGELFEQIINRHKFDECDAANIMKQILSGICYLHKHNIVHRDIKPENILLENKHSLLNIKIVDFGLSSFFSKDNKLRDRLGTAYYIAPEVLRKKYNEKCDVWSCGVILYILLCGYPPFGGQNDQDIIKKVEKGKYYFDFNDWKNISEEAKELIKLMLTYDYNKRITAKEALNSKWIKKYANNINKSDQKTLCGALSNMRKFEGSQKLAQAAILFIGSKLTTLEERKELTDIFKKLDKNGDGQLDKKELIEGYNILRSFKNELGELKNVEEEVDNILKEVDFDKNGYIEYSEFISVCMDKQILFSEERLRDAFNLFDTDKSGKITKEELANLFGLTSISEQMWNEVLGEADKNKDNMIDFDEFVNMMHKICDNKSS
Assay [6] has as its target Plasmodium falciparum protein kinase 6 (PK6, PF3D7_1337100) (UniProt Q8IDW1). The experiment in a line: PfPK6 kinase inhibitors, biochemical, TCAMS library (AID 1159586). As to conditions: recombinant PfPK6, Kinase-Glo ATP depletion luminescence. In general terms: In Kinase-Glo more light means more ATP remaining.
Assay [7] has as its target Protein kinase 7 (PK7), Plasmodium falciparum 3D7 (PF3D7_0213400) (UniProt Q7YTF7). The assay is described as follows: inhibition of Plasmodium PK7 catalytic activity – biochemical, TCAMS antimalarial set, Kinase-Glo luminescence (AID 1159587). The conditions noted are these: recombinant PfPK7, Kinase-Glo ATP depletion luminescence.
In assay [8] the target is Calcium-dependent protein kinase 4 (Plasmodium falciparum (isolate 3D7)) (UniProt Q8IBS5). The experiment in a line: PfCDPK4 kinase inhibitors, biochemical, TCAMS library (AID 1159588; cut-off not given, nearly all actives have IC50 up to about 0.91 µM). The conditions noted are these: recombinant PfCDPK4, Kinase-Glo ATP depletion luminescence.
Sequence of Calcium-dependent protein kinase 4 (Plasmodium falciparum (isolate 3D7)) (Q8IBS5 whole entry, looked up): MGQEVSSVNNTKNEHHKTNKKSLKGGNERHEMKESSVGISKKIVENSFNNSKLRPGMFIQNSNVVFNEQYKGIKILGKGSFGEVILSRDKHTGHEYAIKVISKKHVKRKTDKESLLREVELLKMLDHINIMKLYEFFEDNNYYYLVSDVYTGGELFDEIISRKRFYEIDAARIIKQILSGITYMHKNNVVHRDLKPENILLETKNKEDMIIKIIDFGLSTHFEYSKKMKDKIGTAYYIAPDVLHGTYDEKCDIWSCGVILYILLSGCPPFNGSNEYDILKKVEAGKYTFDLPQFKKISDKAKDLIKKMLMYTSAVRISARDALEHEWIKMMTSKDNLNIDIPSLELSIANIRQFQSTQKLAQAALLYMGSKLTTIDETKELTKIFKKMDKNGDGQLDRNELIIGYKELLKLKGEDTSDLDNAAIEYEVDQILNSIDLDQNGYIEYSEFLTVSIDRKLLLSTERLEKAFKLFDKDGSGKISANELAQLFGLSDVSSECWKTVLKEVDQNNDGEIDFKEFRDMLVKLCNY

The structures appear in SMILES notation. A number with no mark means an inactive call. For some assays here: Measured potencies and affinities stand elsewhere. Activity calls are given as the source filed them. Unless noted, how the calls were made is not given here.

Sequence of Plasmodium falciparum protein kinase 6 (PK6, PF3D7_1337100) (Q8IDW1 1-305): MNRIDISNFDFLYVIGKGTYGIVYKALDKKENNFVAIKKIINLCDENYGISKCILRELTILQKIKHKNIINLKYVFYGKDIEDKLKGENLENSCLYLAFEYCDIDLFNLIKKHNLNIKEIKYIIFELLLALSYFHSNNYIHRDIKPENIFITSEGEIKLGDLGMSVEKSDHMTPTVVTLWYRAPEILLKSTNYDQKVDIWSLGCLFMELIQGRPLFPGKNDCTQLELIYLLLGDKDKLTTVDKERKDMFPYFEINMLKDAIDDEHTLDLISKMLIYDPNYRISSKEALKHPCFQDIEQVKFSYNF
Sequence of Protein kinase 7 (PK7), Plasmodium falciparum 3D7 (PF3D7_0213400) (Q7YTF7 1-343): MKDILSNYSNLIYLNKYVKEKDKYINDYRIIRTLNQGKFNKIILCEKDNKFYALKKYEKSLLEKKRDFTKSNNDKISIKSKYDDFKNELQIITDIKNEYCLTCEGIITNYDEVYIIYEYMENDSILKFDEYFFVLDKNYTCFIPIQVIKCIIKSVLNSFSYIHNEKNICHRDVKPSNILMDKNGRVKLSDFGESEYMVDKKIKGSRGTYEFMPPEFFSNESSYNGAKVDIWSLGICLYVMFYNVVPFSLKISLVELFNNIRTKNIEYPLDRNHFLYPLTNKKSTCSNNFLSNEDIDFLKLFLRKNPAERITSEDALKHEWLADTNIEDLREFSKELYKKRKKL

By inhibition is commonly meant the relative decrease from the control value, in per cent. In the case of `CC(C)C(=O)ONC1=NC(C)(C)N(OCCCOc2cc(Cl)c(Cl)cc2Cl)C(N)=N1`, the results for the growth inhibition in assay [1] and in assay [4] were 96% (active) and 95% (active), respectively. Moreover, the inhibition in assay [2] was 64% (active); in assay [3] it was -4%. In addition, the outcome in assay [5], in assay [6], in assay [7] and in assay [8] was inactive.

With `Cc1ccc(O)cc1Nc1ccnc2cc(-c3csc(CNCCN4CCOCC4)n3)ccc12`, the growth inhibition is 99% (active) in assay [1] and 101% (active) in assay [4]. The results for the inhibition in assay [2] and in assay [3] were 6% and -3%, respectively. Moreover, the result in assay [5], in assay [6], in assay [7] and in assay [8] was inactive.

With `O=C(NC(CCCN1CCC(c2ccccc2)CC1)c1ccc(Cl)c(Cl)c1)c1cc(C(F)(F)F)cc(C(F)(F)F)c1` (configuration not stated), the growth inhibition was 87% (active) in assay [1] and 92% (active) in assay [4]. Moreover, the inhibition in assay [2] is 33%; in assay [3] it was 3%. Besides, the result in assay [5], in assay [6], in assay [7] and in assay [8] was inactive.

For `CCOc1ccccc1C(=O)N1CCc2cc3nccc(N4CCN5CCC[C@H]5C4)c3cc21`, the values for the growth inhibition in assay [1] and in assay [4] were 58% (active) and 100% (active), respectively. The inhibition in assay [2] is 4%; in assay [3] it was -8%. Also, the result in assay [5], in assay [6], in assay [7] and in assay [8] was inactive.

Take `COc1ccc2nc3cc(Cl)ccc3c(NCCN(C)C)c2c1`: the values for the growth inhibition in assay [1] and in assay [4] were 100% (active) and 102% (active), respectively. Further, the inhibition in assay [2] was 4%; in assay [3], -2%. Also, the result in assay [5], in assay [6], in assay [7] and in assay [8] was inactive.

On to `CCN(CC)CCN(Cc1ccc(-c2ccc(C(F)(F)F)cc2)cc1)C(=O)Cn1c(CCc2cccc(F)c2F)c(C)c(=O)c2ccccc21`, for which the figures for the growth inhibition in assay [1] and in assay [4] were 52% (active) and 87% (active), respectively. For the same compound, the inhibition in assay [2] is 61% (active); in assay [3], 3%. Further, the outcome in assay [5], in assay [6], in assay [7] and in assay [8] was inactive.

For `Clc1ccc2c(NCc3ccccn3)ccnc2c1`, the growth inhibition in assay [1] and in assay [4] was 99% (active) in each case. For the same compound, the figures for the inhibition in assay [2] and in assay [3] were 0% and -4%, respectively. Also, the result in assay [5], in assay [6], in assay [7] and in assay [8] was inactive.

For the compound `Cc1onc(-c2c(F)cccc2Cl)c1C(=O)Nc1ccccc1I`, the growth inhibition in assay [1] is 52% (active); in assay [4], 99% (active). Also, the inhibition in assay [2] was -8%; in assay [3], -4%. Besides, the result in assay [5], in assay [6], in assay [7] and in assay [8] was inactive.

Take `NC(=O)c1cccc(Nc2nccc(Nc3ccc(Oc4ccc5ccccc5c4)cc3)n2)c1`: the growth inhibition was 31% in assay [1] and 96% (active) in assay [4]. In addition, the figures for the inhibition in assay [2] and in assay [3] were 15% and 5%, respectively. Moreover, the outcome in assay [5], in assay [6], in assay [7] and in assay [8] was inactive.

As to `O=C(c1ccc([N+](=O)[O-])o1)N1CCC(Cc2ccc(C(F)(F)F)cc2)CC1`, the values for the growth inhibition in assay [1] and in assay [4] were 99% (active) and 101% (active), respectively. Moreover, the inhibition in assay [2] is 38%; in assay [3], -2%. Besides, the outcome in assay [5], in assay [6], in assay [7] and in assay [8] was inactive.

As for `CCN(CCNC(=O)C1CCN(c2cc(-c3cccc(C)c3)ncn2)CC1)Cc1ccccc1`, the figures for the growth inhibition in assay [1] and in assay [4] were 72% (active) and 83% (active), respectively. In addition, the figures for the inhibition in assay [2] and in assay [3] were 24% and 2%, respectively. Further, the result in assay [5], in assay [6], in assay [7] and in assay [8] was inactive.

As for `CCC(C)(C)c1ccc(OCCCC(=O)Nc2ccc(Cl)c([N+](=O)[O-])c2)c(C(C)(C)CC)c1`, the growth inhibition in assay [1] is 88% (active); in assay [4], 92% (active). In addition, the inhibition is -1% in assay [2] and -8% in assay [3]. The outcome in assay [5], in assay [6], in assay [7] and in assay [8] was inactive.

For the compound `Cc1cccc2[nH]c(-c3cccc(-c4ccc(CNCc5cccc(N)c5)cc4)c3)nc12`, the figures for the growth inhibition in assay [1] and in assay [4] were 93% (active) and 101% (active), respectively. For the same compound, the inhibition in assay [2] is 19%; in assay [3], -3%. Also, the result in assay [5], in assay [6], in assay [7] and in assay [8] was inactive.

Regarding `COCCN1CCC(C(=O)NCC(C)(C)c2nc(-c3ccc(Br)c(O)c3)c(-c3ccncc3)[nH]2)CC1`, the growth inhibition in assay [1] was 6%; in assay [4], 99% (active). Besides, the inhibition was -12% in assay [2] and 3% in assay [3]. Further, the outcome in assay [5], in assay [6], in assay [7] and in assay [8] was inactive.

Turning to `CC(C)N1CCC(N(Cc2ccc(-c3ccc(C(F)(F)F)cc3)cc2)C(=O)Cn2c(CCc3cccc(F)c3F)cc(=O)c3ccccc32)CC1`, the values for the growth inhibition in assay [1] and in assay [4] were 73% (active) and 99% (active), respectively. Further, the inhibition in assay [2] is 50% (active); in assay [3], -6%. For the same compound, the result in assay [5], in assay [6], in assay [7] and in assay [8] was inactive.

Take `Cc1ccc(CNC(=O)[C@H](CCCN)Nc2cc(C)nc(NCC3CCCCC3)n2)cc1`: the growth inhibition is -2% in assay [1] and 90% (active) in assay [4]. Also, the values for the inhibition in assay [2] and in assay [3] were 1% and 0%, respectively. Also, the result in assay [5], in assay [6], in assay [7] and in assay [8] was inactive.

As to `Cc1ccc(-c2nnc3c4ccccc4c(C)nn23)cc1S(=O)(=O)N1CCN(CCO)CC1`, the growth inhibition is 62% (active) in assay [1] and 85% (active) in assay [4]. The inhibition in assay [2] is 16%; in assay [3] it was -4%. Also, the outcome in assay [5], in assay [6], in assay [7] and in assay [8] was inactive.

`CC(=O)Nc1cccc(CN(Cc2ccc(-c3ccc(CNCc4cccnc4)cn3)cc2)C(=O)Cc2cccnc2)c1`: the growth inhibition is 65% (active) in assay [1] and 97% (active) in assay [4]. The inhibition in assay [2] was -3%; in assay [3] it was -10%. Besides, the result in assay [5], in assay [6], in assay [7] and in assay [8] was inactive.

For `O=C(Nc1n[nH]c2nc(-c3ccco3)c(Br)cc12)c1ccc(CN2CCCC2)cc1`, the growth inhibition is 53% (active) in assay [1] and 101% (active) in assay [4]. The inhibition was 1% in assay [2] and 2% in assay [3]. For the same compound, the outcome in assay [5], in assay [6], in assay [7] and in assay [8] was inactive.
